Test results from PubChem BioAssay AID1159580 (chemical genetic matrix, 2015).
Among all 5,500 compounds or so, about 2,000 (36%) were called active. Another 18% or so got no clear call; they are omitted. Cut-off read from the data, not from the text of the source: active = normalized growth mostly below about 0.91 (no sharp cut-off); inconclusive = no clear call, values can overlap the other calls; inactive = mostly above about 0.92. The list shows a part of the results.

Experiment: chemical genetic growth profiling, strain panel (AID 1159580);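 note: tested at 20 µM; growth read once vehicle control cultures reached saturation at 30 °C; 1 = growth at the plate median or of vehicle wells; lower values mean less growth of the strain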
Details: growth OD

Measured: normalized growth

CC1CC2C3CC(F)C4=CC(=O)C=CC4(C)C3(F)C(O)CC2(C)C1C(=O)COC(=O)C(C)(C)C (stereo not given)
active: S. cerevisiae deletion strains, locus YDL134C, strain PPH21, stronger effect = lower value 0.873 | S. cerevisiae deletion strains, locus YIL066C, strain RNR3, stronger effect = lower value 0.852 | S. cerevisiae deletion strains, locus YLR342W, strain FKS1 (second series), stronger effect = lower value 0.758 | S. cerevisiae deletion strains, locus YOL006C, strain TOP1, stronger effect = lower value 0.509 | S. cerevisiae deletion strains, locus YOR061W, strain CKA2, stronger effect = lower value 0.878 | S. cerevisiae strains, strain wild type, stronger effect = lower value 0.876
inactive: S. cerevisiae deletion strains, locus YBR021W, strain FUR4, stronger effect = lower value 0.903 | S. cerevisiae deletion strains, locus YBR229C, strain ROT2, stronger effect = lower value 0.997 | S. cerevisiae deletion strains, locus YCL029C, strain bik1, stronger effect = lower value 1.05 | S. cerevisiae deletion strains, locus YDL035C, strain GPR1, stronger effect = lower value 0.871 | S. cerevisiae deletion strains, locus YDL074C, strain BRE1, stronger effect = lower value 0.879 | S. cerevisiae deletion strains, locus YDL101C, strain DUN1, stronger effect = lower value 1.01 | S. cerevisiae deletion strains, locus YDL185W, strain tfp1, stronger effect = lower value 1.01 | S. cerevisiae deletion strains, locus YDL192W, strain arf1, stronger effect = lower value 0.997 | S. cerevisiae deletion strains, locus YDR101C, strain arx1, stronger effect = lower value 1.02 | S. cerevisiae deletion strains, locus YDR150W, strain NUM1, stronger effect = lower value 0.977 | S. cerevisiae deletion strains, locus YDR162C, strain NBP2, stronger effect = lower value 0.867 | S. cerevisiae deletion strains, locus YDR318W, strain mcm21, stronger effect = lower value 1.01 | S. cerevisiae deletion strains, locus YDR388W, stronger effect = lower value 1.04 | S. cerevisiae deletion strains, locus YDR502C, strain sam2, stronger effect = lower value 1.02 | S. cerevisiae deletion strains, locus YEL061C, strain CIN8, stronger effect = lower value 0.973 | S. cerevisiae deletion strains, locus YER110C, stronger effect = lower value 1.04 | S. cerevisiae deletion strains, locus YER155C, strain BEM2, stronger effect = lower value 1.04 | S. cerevisiae deletion strains, locus YER167W, strain BCK2, stronger effect = lower value 0.992 | S. cerevisiae deletion strains, locus YGL078C, strain dbp3, stronger effect = lower value 1.02 | S. cerevisiae deletion strains, locus YGL086W, strain mad1, stronger effect = lower value 0.96 | S. cerevisiae deletion strains, locus YGL248W, strain PDE1, stronger effect = lower value 0.927 | S. cerevisiae deletion strains, locus YGR078C, strain PAC10, stronger effect = lower value 0.92 | S. cerevisiae deletion strains, locus YGR135W, strain pre9, stronger effect = lower value 0.957 | S. cerevisiae deletion strains, locus YGR252W, strain gcn5, stronger effect = lower value 0.849 | S. cerevisiae deletion strains, locus YHR030C, strain SLT2, stronger effect = lower value 0.989 | S. cerevisiae deletion strains, locus YHR079C, strain IRE1 (second series), stronger effect = lower value 1.03 | S. cerevisiae deletion strains, locus YHR094C, strain hxt1, stronger effect = lower value 1.04 | S. cerevisiae deletion strains, locus YHR129C, strain ARP1, stronger effect = lower value 0.964 | S. cerevisiae deletion strains, locus YHR200W, strain rpn10, stronger effect = lower value 1.01 | S. cerevisiae deletion strains, locus YIL073C, strain SPO22, stronger effect = lower value 0.954 | S. cerevisiae deletion strains, locus YIL125W, strain kgd1, stronger effect = lower value 1.02 | S. cerevisiae deletion strains, locus YIR030C, strain dcg1, stronger effect = lower value 1.03 | S. cerevisiae deletion strains, locus YJL095W, strain BCK1, stronger effect = lower value 0.989 | S. cerevisiae deletion strains, locus YJL134W, strain LCB3, stronger effect = lower value 1.01 | S. cerevisiae deletion strains, locus YJL168C, strain set2, stronger effect = lower value 1.01 | S. cerevisiae deletion strains, locus YJL187C, strain SWE1 (second series), stronger effect = lower value 0.934 | S. cerevisiae deletion strains, locus YJR043C, strain POL32, stronger effect = lower value 0.892 | S. cerevisiae deletion strains, locus YKL009W, strain mrt4, stronger effect = lower value 1.03 | S. cerevisiae deletion strains, locus YKL068W, stronger effect = lower value 1.02 | S. cerevisiae deletion strains, locus YKL085W, strain MDH1 (second series), stronger effect = lower value 1.01 | S. cerevisiae deletion strains, locus YKL085W, strain MDH1, stronger effect = lower value 1.01 | S. cerevisiae deletion strains, locus YKR001C, strain vps1, stronger effect = lower value 0.987 | S. cerevisiae deletion strains, locus YLR039C, strain RIC1, stronger effect = lower value 0.804 | S. cerevisiae deletion strains, locus YLR058C, strain SHM2, stronger effect = lower value 0.981 | S. cerevisiae deletion strains, locus YLR102C, strain apc9, stronger effect = lower value 1.03 | S. cerevisiae deletion strains, locus YLR262C, strain YPT6, stronger effect = lower value 0.872 | S. cerevisiae deletion strains, locus YLR268W, strain sec22, stronger effect = lower value 0.985 | S. cerevisiae deletion strains, locus YLR330W, strain CHS5, stronger effect = lower value 0.967 | S. cerevisiae deletion strains, locus YLR371W, strain rom2, stronger effect = lower value 1.03 | S. cerevisiae deletion strains, locus YLR418C, strain cdc73, stronger effect = lower value 0.953 | S. cerevisiae deletion strains, locus YML016C, strain PPZ1, stronger effect = lower value 0.951 | S. cerevisiae deletion strains, locus YML032C, strain rad52, stronger effect = lower value 1.03 | S. cerevisiae deletion strains, locus YML124C, strain tub3, stronger effect = lower value 1.02 | S. cerevisiae deletion strains, locus YMR078C, strain ctf18, stronger effect = lower value 1.04 | S. cerevisiae deletion strains, locus YMR223W, strain ubp8, stronger effect = lower value 0.965 | S. cerevisiae deletion strains, locus YMR307W, strain GAS1, stronger effect = lower value 0.922 | S. cerevisiae deletion strains, locus YNL067W, strain RPL9B, stronger effect = lower value 0.989 | S. cerevisiae deletion strains, locus YNL128W, strain TEP1, stronger effect = lower value 0.908 | S. cerevisiae deletion strains, locus YNL233W, strain BNI4, stronger effect = lower value 0.919 | S. cerevisiae deletion strains, locus YNL250W, strain rad50, stronger effect = lower value 1.01 | S. cerevisiae deletion strains, locus YNL271C, strain bni1, stronger effect = lower value 1.02 | S. cerevisiae deletion strains, locus YNL298W, strain CLA4, stronger effect = lower value 1.01 | S. cerevisiae deletion strains, locus YNL307C, strain MCK1, stronger effect = lower value 1.03 | S. cerevisiae deletion strains, locus YNL322C, strain KRE1, stronger effect = lower value 0.984 | S. cerevisiae deletion strains, locus YNR052C, strain pop2, stronger effect = lower value 1.01 | S. cerevisiae deletion strains, locus YOL012C, strain htz1 1.01 | S. cerevisiae deletion strains, locus YOL147C, strain pex11, stronger effect = lower value 1.03 | S. cerevisiae deletion strains, locus YOR069W, strain VPS5, stronger effect = lower value 0.991 | S. cerevisiae deletion strains, locus YOR136W, strain idh2, stronger effect = lower value 1.02 | S. cerevisiae deletion strains, locus YOR144C, strain elg1, stronger effect = lower value 1.03 | S. cerevisiae deletion strains, locus YOR184W, strain ser1, stronger effect = lower value 0.974 | S. cerevisiae deletion strains, locus YOR316C, strain cot1, stronger effect = lower value 1.03 | S. cerevisiae deletion strains, locus YPL055C, strain LGE1, stronger effect = lower value 0.843 | S. cerevisiae deletion strains, locus YPL241C, strain CIN2, stronger effect = lower value 0.992 | S. cerevisiae deletion strains, locus YPR119W, strain clb2, stronger effect = lower value 1.03 | S. cerevisiae deletion strains, locus YPR141C, strain kar3, stronger effect = lower value 1.02 | S. cerevisiae deletion strains, locus YPR163C, strain tif3, stronger effect = lower value 1.03 | S. cerevisiae deletion strains, locus YPR167C, strain met16, stronger effect = lower value 1.01 | S. cerevisiae deletion strains, strain wtn01, stronger effect = lower value 0.983
